Reference: PubChem BioAssay AID1159580 (chemical genetic matrix, 2015)
Out of some 5,500 compounds screened, about 2,000 (36%) were called active. Roughly 18% stayed inconclusive and do not appear here. Cut-off read from the data, not from the text of the source: active = normalized growth mostly below about 0.91 (no sharp cut-off); inconclusive = no clear call, values can overlap the other calls; inactive = mostly above about 0.92. The list shows a part of the results.

Test: chemical genetic growth profiling, strain panel (AID 1159580);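 note: tested at 20 µM; growth read once vehicle control cultures reached saturation at 30 °C; 1 = growth at the plate median or of vehicle wells; lower values mean less growth of the strain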
Details: growth OD

Measured: normalized growth

CC(=O)c1ccc(-c2ccc(C(C)=O)cc2)cc1
inactive: S. cerevisiae deletion strains, locus YAL013W, strain DEP1, active compounds read low 1 | S. cerevisiae deletion strains, locus YBR229C, strain ROT2, active compounds read low 0.999 | S. cerevisiae deletion strains, locus YDL101C, strain DUN1, active compounds read low 1.03 | S. cerevisiae deletion strains, locus YDL134C, strain PPH21, active compounds read low 1.01 | S. cerevisiae deletion strains, locus YDR150W, strain NUM1, active compounds read low 1 | S. cerevisiae deletion strains, locus YEL061C, strain CIN8, active compounds read low 1.01 | S. cerevisiae deletion strains, locus YGR078C, strain PAC10, active compounds read low 1.02 | S. cerevisiae deletion strains, locus YGR229C, strain SMI1, active compounds read low 1 | S. cerevisiae deletion strains, locus YHR030C, strain SLT2, active compounds read low 0.999 | S. cerevisiae deletion strains, locus YHR087W, strain rtc3, active compounds read low 0.987 | S. cerevisiae deletion strains, locus YJR043C, strain POL32, active compounds read low 0.974 | S. cerevisiae deletion strains, locus YJR075W, strain HOC1, active compounds read low 1.02 | S. cerevisiae deletion strains, locus YKL190W, strain CNB1, active compounds read low 1 | S. cerevisiae deletion strains, locus YLR039C, strain RIC1, active compounds read low 1.06 | S. cerevisiae deletion strains, locus YLR058C, strain SHM2 (second series), active compounds read low 0.987 | S. cerevisiae deletion strains, locus YLR085C, strain ARP6, active compounds read low 0.95 | S. cerevisiae deletion strains, locus YLR262C, strain YPT6, active compounds read low 1.03 | S. cerevisiae deletion strains, locus YML094W, strain GIM5, active compounds read low 0.955 | S. cerevisiae deletion strains, locus YMR219W, strain ESC1, active compounds read low 1.02 | S. cerevisiae deletion strains, locus YMR263W, strain SAP30, active compounds read low 1 | S. cerevisiae deletion strains, locus YMR307W, strain GAS1, active compounds read low 0.977 | S. cerevisiae deletion strains, locus YNL153C, strain GIM3, active compounds read low 1.01 | S. cerevisiae deletion strains, locus YNL298W, strain CLA4 (second series), active compounds read low 1.01 | S. cerevisiae deletion strains, locus YNL322C, strain KRE1, active compounds read low 1.01 | S. cerevisiae deletion strains, locus YNR030W, strain Alg12, active compounds read low 1.01 | S. cerevisiae deletion strains, locus YOL006C, strain TOP1, active compounds read low 0.956 | S. cerevisiae deletion strains, locus YPL055C, strain LGE1, active compounds read low 0.941 | S. cerevisiae deletion strains, locus YPL241C, strain CIN2, active compounds read low 0.991 | S. cerevisiae deletion strains, locus YPR135W, strain CTF4, active compounds read low 1.01 | S. cerevisiae strains, strain wild type, active compounds read low 1.03
